Screen size: about 56,000 sequences; about 4,300 (7.7%) were called active. Cut-off read from the data, not from the text of the source: active = GI50 up to about 1.1 µM and inactive = higher. The list is a sample of the results. Measured potencies and affinities stand elsewhere.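 Test compounds were applied to cells in 96-well plates for 48 hours at 5 doses. GI50 = concentration required for 50% inhibition of growth.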

The results in this text go back to ChEMBL document CHEMBL1201862, “PubChem BioAssay data set” (2004).

This assay concerns OVCAR-3. Kind of assay: NCI tumour cell line growth inhibition, 48 h.
Consider “[Bis(aminomethyl)dimethylsilane]dichloroplatinum (II), CHEMBL2146201”, for which the GI50 is 30.5 µM. The same measure for “[Bis(aminomethyl)pentamethylenesilane]dichloropaltinum(II), CHEMBL2146202”: 6.5 µM; for “[Bis(aminomethyl)dimethylsilane]tetrachloroplatinum(IV), CHEMBL2146190”: 7.29 µM.

In turn, “cis-Bis[[(trimethylsilyl)methyl]amino]tetrachloroplatinum(IV), CHEMBL2146191” yielded a GI50 of 2.99 µM. The result for “[Bis(aminomethyl)pentamethylenesilane]tetrachloropaltinum(IV), CHEMBL2146204” reads 4.56 µM.

As to “[Bis(aminomethyl)tetramethylenesilane]dichloropaltinum(II), CHEMBL2146205”, the GI50 was determined as 32.5 µM.

Turning to “[Bis(aminomethyl)tetramethylenesilane]tetrachloropaltinum(IV), CHEMBL2146189”, the GI50 turned out to be 13.1 µM. CISPLATIN, CHEMBL11359 registered a GI50 of 2.67 µM. The result for “[Bis(aminomethyl)diethylsilane]tetrachloroplatinum(IV), CHEMBL2146203” reads 6.11 µM; that for “[Bis(aminomethyl)ethylmethylsilane]tetrachloroplatinum(IV), CHEMBL2146192”, 4.43 µM.

In the case of “mu-(1,7-nanodiamine-N,N')bis-(cis-aminedichloroplatimum (II)), CHEMBL2146215”, the GI50 turned out to be 29 µM.
